Assay outcomes: PubChem BioAssay, National Center for Advancing Translational Sciences (NCATS)
The list is not random: actives were taken first. Their share in the collection is about 4%.
Caspase-1 inhib: blocks human caspase-1 allosterically or competitively. P29466. Caspase-1 enzyme, Ac-WEHD-AFC fluorogenic rate. Potency, µM (titrated, usually from 57.5 µM), actives largely listed as inhibitors. 75,000 tested, 0.03% active. AID 900
Caspase-7 inhib: allosteric or competitive inhibitors of human caspase-7; 75,000 tested, 0.02% active; Potency, µM (highest dose often 57.5 µM), actives largely listed as inhibitors; recombinant caspase-7, Ac-DEVD-AFC fluorescence rate; active = well fitted inhibition curve with a large enough effect in the main read-out, with a control signal flat, not every such curve was filed as active; inconclusive = small, poorly fitted or top-dose-only effect, or a change in a side signal
TSHR agonist: TSH receptor (human) agonism | P16473 | Potency, µM (doses to about 57.1 µM), actives largely listed as activators | 73,000 tested, 0.48% active | HEK293-CNG-TSHR cells (CNG channel as cAMP sensor), membrane potential dye, cAMP; active = well fitted activation curve with a large enough effect in the main read-out, with a control signal flat, not every such curve was filed as active; inconclusive = small, poorly fitted or top-dose-only effect, or a change in a side signal; inactive = no such curve, though single readings can be large or run the other way; reference of the percent scale not stated here;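 note: the control signal comes from parental cells without the receptor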
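cAMP rise detected as CNG-channel membrane depolarization by fluorescent dye (emission 590 nm), 30 min after compound, following 60 min dye loading containing 100 uM RO 20-1724 at room temperature. Cells: TSHR/CNG HEK 293, with parental CNG HEK 293 as control.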
PK Bst: pyruvate kinase (B. stearothermophilus) modulation; purified pyruvate kinase, luminescence ATP production; ribose 5-phosphate activator present at AC10; Potency, µM; 51,000 tested, 1.2% active; in the data active = potency below about 11 µM; inconclusive = mostly about 12 µM to 25 µM;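 the screen sought inhibitors and activators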
HEK293 cAMP ctrl: parental HEK293 cAMP activation (counter-screen). parental HEK293 CNG cAMP sensor, membrane potential fluorescence. 73,000 tested, 2.5% active. Potency, µM (titrated, usually from 57.1 µM), most hits filed as activators. AID 938; note: nearly all actives have a fitted effect of over 55% in size
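Counterscreen for endogenous-receptor signalling: CNG-channel HEK 293 cells report cAMP rise by membrane depolarization. After 60 min dye equilibration with 100 uM RO 20-1724, compounds incubated 30 min before bottom-read fluorescence at 590 nm.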
GBA activity: modulators of human glucocerebrosidase | purified enzyme, resorufin glucoside fluorescence (screen aimed at inhibitors), 20 min | Potency, µM | 48,000 tested, 1.1% active | AID 360; in the data active = potency below about 15 µM; inconclusive = mostly about 16 µM to 33 µM;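 note: the screen sought inhibitors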
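Compounds titrated against 0.2 nM normal enzyme, 30 uM resorufin beta-D-glucopyranoside substrate, citrate/phosphate buffer with taurocholate and tween-20, pH 5.9. Reaction ran 20 min at room temperature; fluorescence (Ex 548/Em 600) gave AC50.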
A number is an active result; - = inactive; ? = inconclusive; . = no result given; [ ] = dose if it differs, or a comment. Unless noted, calls come from the whole dose curve; as a rule, active = well fitted curve in the direction sought with a large enough effect; inconclusive = small, poorly fitted or top-dose-only effect, or another doubt; inactive = no such curve, though single readings can be large; an effect the other way counts as inactive or inconclusive.

SMILES | Caspase-1 inhib | Caspase-7 inhib | TSHR agonist | PK Bst | HEK293 cAMP ctrl | GBA activity
O=C(Nc1ccc(-c2nc3ccccc3o2)cc1)C1CCCO1 (stereo unspecified) | - | - | - | 6.3 | - | -
COC(=O)c1c(NC(=O)CN2CCN(Cc3ccc4c(c3)OCO4)CC2)sc(C)c1C | - | - | ? | - | 1.6µM | .
OCCCNCc1ccncc1 | -[11.5 µM] | -[11.5 µM] | -[11.4 µM] | . | -[11.4 µM] | .
CC(C)(N=NC(C)(C)C1=NCCN1)C1=NCCN1 | -[11.5 µM] | -[11.5 µM] | -[11.4 µM] | . | -[11.4 µM] | .
C=CCOc1nc(-c2ccncc2)nc2ccccc12 | . | . | . | 8.3 | . | .
Nc1nnc(CCCCc2cccs2)o1 | - | - | ? | . | 0.5µM | .
COc1ccccc1N1CCN(S(=O)(=O)c2cccc3nsnc23)CC1 | - | - | - | 7.4 | - | -
CC(C)(CCC(C)(C)c1ccccc1)c1ccccc1 | -[11.5 µM] | -[11.5 µM] | -[11.4 µM] | . | -[11.4 µM] | .
Cc1ccc2nc(Nc3ccc4[nH]c(=O)[nH]c4c3)c(-n3nc(C)cc3C)nc2c1 | ? | ? | - | 7.48 | - | -
O=C(Nc1ccccc1)N1CCCC2(CCN(C(=O)c3cccc(F)c3)CC2)C1 | - | - | 25.1µM | . | - | .
Cc1ccc(-c2csc(=S)n2CC(=O)OCC(=O)NCc2ccco2)cc1 | - | - | ? | - | 32µM | -
COC(=O)[C@@]1(Cc2ccccc2)[C@H]2c3cc(C(=O)N(C)C)n(Cc4ccccc4)c3C[C@H]2CN1C(=O)c1ccccc1 | - | - | ? | . | 2.5µM | .
COc1ccc(C2NC3=C(CCC3)C3(C#N)C(OC)(OC)N=C(N)C23C#N)cc1 (stereo unspecified) | . | . | . | - | . | .
CCN(CC)CCCC(C)NC(=O)c1ccc(Cc2nc3ccccc3[nH]2)cc1 (stereo unspecified) | - | - | - | . | - | .
O=C(O)/C=C\C(=O)Nc1cccc2c1-c1ccccc1C2=O | -[11.5 µM] | -[11.5 µM] | -[11.4 µM] | . | -[11.4 µM] | .
COC(=O)[C@@]1(Cc2ccc(F)cc2)[C@H]2c3cc(C(=O)N(C)C)n(CC4CC4)c3C[C@H]2CN1C(=O)c1ccccc1 | - | - | ? | . | 6.3µM | .
Cc1[nH]c2ccc(F)cc2c(=O)c1SC(F)(F)C(F)F | - | - | -[11.4 µM] | - | - | 9.5
CN(C)Cc1ccccc1-c1nccc(NCc2cccs2)n1 | - | - | ? | . | 25µM | .
O=C(OCc1nnc(-c2ccccc2)o1)c1ccc2c(c1)OCO2 | - | - | ? | - | 40µM | -
C/C(CC/C(C)=N/O)=N/O | -[11.5 µM] | -[11.5 µM] | -[11.4 µM] | . | -[11.4 µM] | .
Cc1nn(C(=O)c2cccnc2)c(C)c1C | - | - | ? | - | 6.31µM | -
O=C(O)c1oc(C(=O)O)c(C(=O)O)c1C(=O)O | -[11.5 µM] | -[11.5 µM] | -[11.4 µM] | . | -[11.4 µM] | .
COc1ccc(NC2c3ccccc3C(=O)N2c2cccnc2)cc1Cl (stereo unspecified) | - | - | - | . | - | .
O=C(c1ccc(Cl)s1)N1CCc2ccccc21 | - | - | 16µM | . | - | -
O=C(O)c1cncc(C(=O)O)c1 | -[11.5 µM] | -[11.5 µM] | -[11.4 µM] | . | -[11.4 µM] | .
SMILES | Caspase-1 inhib | Caspase-7 inhib | TSHR agonist | PK Bst | HEK293 cAMP ctrl | GBA activity
O[C@H](C[C@@H]1CCCCN1)c1ccc2c(c1)oc1ccccc12 | -[11.5 µM] | -[11.5 µM] | -[11.4 µM] | . | -[11.4 µM] | .
Cc1ccc(Nc2nc(N)nc(CN3CCN(Cc4ccc5c(c4)OCO5)CC3)n2)cc1Cl | - | - | - | - | - | ?
CCOC(=O)CN(C(=O)CNC(=O)c1ccco1)C(C(=O)NC1CCCC1)c1ccccc1OCC (stereo unspecified) | - | - | ? | - | ? | -
Cc1cc(N)c(-n2cc3c(=O)n(C)c(=O)n(C)c3c2)cc1C | ? | - | - | - | - | -
C[C@@H]1O[C@@H](n2cc(F)c(=O)[nH]c2=O)[C@H](O)[C@@H]1O | - | - | . | . | - | .
N#Cc1nc(-c2ccc(OCc3ccccc3Cl)cc2)oc1NCCCn1ccnc1 | - | - | - | 2.62 | - | ?
O=C(NC1CCCCC1)C(c1ccco1)N(Cc1ccco1)C(=O)c1ccco1 (stereo unspecified) | - | - | ? | - | 15.8µM | -
O=C(O)Cc1[nH]cnc1C(=O)O | -[11.5 µM] | -[11.5 µM] | -[11.4 µM] | . | -[11.4 µM] | .
Clc1ccc2c(c1)C1OCCC1C(c1ccco1)N2 (stereo unspecified) | - | - | . | 9.6 | - | -
COC(=O)[C@@]1(Cc2ccc(OC)cc2)[C@H]2c3cc(C(=O)N(C)C)n(Cc4ccc(C(F)(F)F)nc4)c3C[C@H]2CN1C(=O)c1ccccc1 | - | - | ? | . | 6.3µM | .
Cc1ccc(-c2noc(-c3cccs3)n2)cc1 | - | - | - | . | - | .
c1ccc(-c2nnc(N3CCN(c4ccccn4)CC3)c3ccccc23)cc1 | - | - | - | - | - | 14
c1cncc(-c2cncnc2NC2CCNCC2)c1 | - | - | - | . | - | .
Cc1ccccc1-c1ccc2ncnc(NC3CC3)c2c1 | - | - | ? | . | ? | .
Cn1c(-c2ccc3c(c2)OCO3)cnc1N | - | - | - | - | - | .
C=C1CC[C@H](O)C/C1=C/C=C1\CCC[C@]2(C)[C@H]1CC[C@H]2[C@@H](C)/C=C\[C@@H](C)C(C)C | - | - | ? | . | ? | .
COc1ccc2[nH]cc(CCNc3ncncc3-c3ccccc3OC)c2c1 | - | - | ? | . | 3.2µM | .
N#Cc1c(N2CCN(C(=O)c3ccco3)CC2)nc(-c2ccccc2)c2c1CCCC2 | - | - | ? | . | 16µM | .
CSc1nc2[nH]c3c(c2c2nnnn12)CCCC3 | . | . | . | 0.78 | . | .
CCn1ncc(Br)c1C(=O)Nc1cc(C(=O)OC)ccc1C(=O)OC | - | - | ? | - | 12.6µM | -
C/C(CCC(=O)OC[C@@H]1O[C@H](C#Cc2ccccc2)C=C[C@@H]1Oc1ccc(C)cc1)=N/O[C@@H](C)c1cn([C@H]2COC[C@H]2O)nn1 | -[11.5 µM] | -[11.5 µM] | -[11.4 µM] | . | -[11.4 µM] | .
COC(=O)C1=C(C)N(Cc2ccco2)C(=O)C1 | - | - | - | - | - | -
C=CCNC(=O)c1ccc(Cl)cc1Cl | - | - | - | 7.3 | - | -
CC1(C)CC[C@]2(C(=O)O)CC[C@]3(C)C(=CC[C@@H]4[C@@]5(C)CC[C@H](O)C(C)(C)[C@@H]5CC[C@@]43C)[C@@H]2C1 | . | . | - | . | - | .
COc1cc(=O)n(C)c2cc(N(C)C)ccc12 | - | - | - | 4.87 | - | .
SMILES | Caspase-1 inhib | Caspase-7 inhib | TSHR agonist | PK Bst | HEK293 cAMP ctrl | GBA activity
O=S1(=O)N[C@H]2CC[C@@H]3NS(=O)(=O)N[C@H]4CC[C@H](N1)N4S(=O)(=O)N23 | -[11.5 µM] | -[11.5 µM] | -[11.4 µM] | . | -[11.4 µM] | .
CC(C)=CCC/C(C)=C/CO/N=C1/C[C@@H](O)[C@@H](O)[C@@H]2[C@H]3C(=O)N(c4ccc(F)cc4F)C(=O)[C@@H]3CC[C@H]12 | -[11.5 µM] | -[11.5 µM] | -[11.4 µM] | . | -[11.4 µM] | .
CS(=O)(=O)Nc1cccc(-c2ccc3ncnc(NCc4cccs4)c3c2)c1 | - | - | - | . | - | .
CC1CCCC(NC(=O)C2CCN(S(=O)(=O)N3CCC4(CC3)OCCO4)CC2)C1C (stereo unspecified) | - | - | - | - | - | 14
CC(CN(C)C)NC(=O)c1ccc(Cc2nc3ccccc3[nH]2)cc1 (stereo unspecified) | - | - | - | . | - | .
CCOC(=O)C(NC(=O)c1ccc(OC)cc1)(Nc1cc(C)on1)C(F)(F)F (stereo unspecified) | - | - | - | - | - | -
COc1ccc(/C=N\n2nnc3ccccc32)cc1 | - | - | - | 2.2 | - | -
Cc1ccc(-n2cc3c(=O)n(C)c(=O)n(C)c3c2)cc1C | - | - | - | 10 | - | -
N#Cc1nc(-c2ccc(OCc3ccccc3)cc2)oc1NCc1cccnc1 | - | - | - | . | - | -
